The values that follow come from PubChem BioAssay (NCATS).

Assay [1] can be described thus: qHTS drug screen for cell cycle checkpoint inhibitors in PARPi-resistant BRCA-mutant ovarian cancer cell lines. (AID 1963452; calls by dose curve). The conditions noted are these: PEO1/OlaR viability, CellTiter-Glo luminescence, 96 h, stronger effect = lower value. The gist of the method:
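PEO1, PEO4 and PEO1/OlaR ovarian cancer cells, 600 per well, exposed 96 h at 37C to a dilution series. Viability read by CellTiter-Glo luminescence, normalized to DMSO and empty wells; activity summarized as Z-AUC.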
(Quantitative high-throughput screening tests each substance at several concentrations.)

The nature of assay [2]: qHTS profiling for inhibitors of Plasmodium falciparum proliferation (AID 504749). Also: nearly all actives have a fitted effect of over 60% in size. Also: potency is read from the fitted curve at half-maximal effect.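 As to activity, negative = inhibition: 0% = DMSO vehicle and full inhibition = artemisinin control.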 The settings on record: P. falciparum in erythrocytes, SYBR Green DNA, 72 h. The procedure, abridged: (§1)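 SYBR Green fluorescence of parasite DNA, read after lysis and overnight dark incubation, measured growth over 72 h in erythrocyte culture at 0.3% parasitemia and 2.5% hematocrit. Data normalised to DMSO and 0.29 uM artemisinin, with plate-drift correction.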

The test system of the next assay is 3D7. The assay is described as above. The conditions noted are these: P. falciparum in erythrocytes, SYBR Green DNA, 72 h; series mostly up to 28.7 µM. The gist of the method:
as §1

A further assay concerns 7G8. The assay is described as above. The conditions noted are these: P. falciparum in erythrocytes, SYBR Green DNA, 72 h; series mostly up to 28.7 µM. The gist of the method:
as §1

The test system of the next assay is AA1029. The assay is described as above. The settings on record: P. falciparum in erythrocytes, SYBR Green DNA, 72 h; series mostly up to 28.7 µM. The gist of the method:
as §1

The next assay has as its system AS120. Described as above. The conditions noted are these: P. falciparum in erythrocytes, SYBR Green DNA, 72 h; series mostly up to 28.7 µM. The gist of the method:
as §1

Assay [3] in a line: qHTS for identification of novel therapeutic agents for treatment of microphthalmiaassociated transcription factor (MiT) renal cell carcinoma (RCC) (AID 1963991; calls by dose curve; also: potency is read from the fitted curve at half-maximal effect). The conditions noted are these: CellTiter-Glo, 48 h; for z-score: stronger effect = lower value. The gist of the method:
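Three TFE3-fusion RCC cell lines (UOK109, UOK124, UOK145), 500 cells/well, were exposed to the 1912-compound MIPE 4.0 library for 48 hours at 37 C. Viability was read by CellTiter-Glo luminescence, normalised to DMSO (100%) and empty wells (0%), with 11-concentration curve fits.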

Setting [4] is: measured here: PEO1 parental Z-AUC.
[5] abbreviates: at 28.7 µM (top of the series), parasite line A.
[6] abbreviates: at 28.7 µM (top of the series), parasite line B.
Where [7] appears, read: TFE3-RCC UOK109 viability, measured here: UOK109 Z-AUC.
The mark [8] stands for this setting: TFE3-RCC viability, measured here: UOK124 Z-AUC.
Where [9] appears, read: TFE3-RCC viability, measured here: UOK145 Z-AUC.

Results filed as inconclusive are left out. The source made the active and inactive calls. Unless noted, calls follow the shape of the dose curve; as a rule, active = well fitted inhibition curve with a large enough effect; inconclusive = small, poorly fitted or top-dose-only effect; inactive = flat fitted curve, though single readings scatter.

With `O=C(c1ccc(OCCN2CCCCC2)cc1)c1c(-c2ccc(O)cc2)sc2cc(O)ccc12`, the Z-AUC in assay [1] was 0.6 (inactive); in assay [1] (setting [4]), 0.409; in assay [1] (measured here: PEO4 Z-AUC), 0.0416. For the same compound, the Potency in assay [2] (parasite line A) was 2.82 µM (active); in assay [2] (parasite line B), 11.2 µM (active); in the assay with 3D7 it was 2 µM (active); in the assay on 7G8, 2.51 µM (active); in the assay with AA1029 it was 11.2 µM (active); with AS120, 2.82 µM (active).

Turning to `CC12CC3CC(C)(C1)CC(N)(C3)C2`, the figures for the Z-AUC in assay [1], in assay [1] (setting [4]) and in assay [1] (measured here: PEO4 Z-AUC) were 1.05 (inactive), 0.978 and 0.935, respectively. Also, the values for the activity, negative = inhibition in assay [2] (setting [5]) and in assay [2] (setting [6]) were 13.9% (inactive) and 1.67% (inactive), respectively. The Potency result in the assay with 3D7 and in the assay with AS120 was “inactive” each time. For the same compound, the results for the Potency in the assay with 7G8 and in the assay with AA1029 were 8.91 µM (active) and 10 µM (active), respectively.

As for `CN(C)C(=N)N=C(N)N`, the z-score in assay [3] (setting [7]) was 0.797; in assay [3] (setting [8]), 1.58; in assay [3] (setting [9]), 0.981. The activity, negative = inhibition in assay [2] (at 12.8 µM (top of the series), parasite line A) was 11.7% (inactive); in assay [2] (at 12.8 µM (top of the series), parasite line B) it was 23.8% (inactive). For the same compound, the Potency result in the assay on 3D7, in the assay with 7G8 and in the assay on AA1029 was “inactive” throughout.

For the compound `CC(C)(Oc1ccc(C2CC2(Cl)Cl)cc1)C(=O)O` (stereo unspecified), the Z-AUC in assay [1] was -0.348 (inactive); in assay [1] (setting [4]), -0.606; in assay [1] (measured here: PEO4 Z-AUC), -0.292. The results for the activity, negative = inhibition in assay [2] (setting [5]) and in assay [2] (setting [6]) were -6.79% (inactive) and 2.45% (inactive), respectively. The Potency result in the assay on 3D7, in the assay with AA1029 and in the assay with AS120 was “inactive” each time.

On to `CC1(C)O[C@H]2CC(=O)OC[C@]23[C@H]2CC[C@@]4(C)[C@H](c5ccoc5)OC(=O)[C@H]5O[C@]54[C@]2(C)C(=O)C[C@@H]13`, for which the z-score in assay [3] (setting [7]) is 0.617; in assay [3] (setting [8]), 0.649; in assay [3] (setting [9]), 1.11.

For the compound `CC[C@@]1(O)C(=O)OCc2c1cc1n(c2=O)Cc2cc3c(CN(C)C)c(O)ccc3nc2-1`, the Potency was 5.9 µM (active) in assay [3] (TFE3-RCC UOK109 viability, active = Z-AUC below -0.8 in all three lines); 3.55 µM (active) in assay [2] (parasite line A); 7.08 µM (active) in assay [2] (parasite line B); 5.62 µM (active) in the assay with 3D7; 7.08 µM (active) with AA1029; 3.55 µM (active) in the assay with AS120. In addition, the z-score is -0.963 in assay [3] (setting [7]), -2.75 in assay [3] (setting [8]) and -1.63 in assay [3] (setting [9]).

As to `CCC1(c2ccccc2)C(=O)NCNC1=O`, the activity, negative = inhibition in assay [2] (setting [5]) was 6.87% (inactive); in assay [2] (setting [6]), 11.7% (inactive). Moreover, the Potency entry in the assay with 3D7, with 7G8, with AA1029 and in the assay on AS120 was “inactive” throughout.

For `CCOC(=O)c1ncn2c1CN(C)C(=O)c1cc(F)ccc1-2`, the results for the Z-AUC in assay [1], in assay [1] (setting [4]) and in assay [1] (measured here: PEO4 Z-AUC) were 1.34 (inactive), 1.08 and 1.29, respectively. Further, the results for the activity, negative = inhibition in assay [2] (setting [5]) and in assay [2] (setting [6]) were 8.32% (inactive) and 17% (inactive), respectively. Further, the Potency result in the assay on 3D7, in the assay on AA1029 and in the assay with AS120 was “inactive” throughout.

As for `O=C(c1ccc(F)cc1)C1CCN(CCn2c(=O)[nH]c3ccccc3c2=O)CC1`, the z-score in assay [3] (setting [7]) was determined as 0.795; in assay [3] (setting [8]), 0.577; in assay [3] (setting [9]) it was 0.595. Also, the values for the activity, negative = inhibition in assay [2] (setting [5]) and in assay [2] (setting [6]) were 5.58% (inactive) and 9.97% (inactive), respectively. The Potency result in the assay on 3D7, with AA1029 and in the assay with AS120 was “inactive” throughout. Also, in the assay with 7G8, the Potency is 5.01 µM (active).

As for `NC12CC3CC(CC(C3)C1)C2`, the Z-AUC in assay [1] is 0.0042 (inactive); in assay [1] (setting [4]) it was 0.0418; in assay [1] (measured here: PEO4 Z-AUC) it was 0.463. Also, the activity, negative = inhibition was 8.47% (inactive) in assay [2] (setting [5]) and 14.2% (inactive) in assay [2] (setting [6]). For the same compound, the Potency result in the assay with 3D7, with AA1029 and in the assay with AS120 was “inactive” throughout.

For the compound `NCCS(=O)(=O)O`, the z-score in assay [3] (setting [7]) turned out to be 0.929; in assay [3] (setting [8]), 0.854; in assay [3] (setting [9]), 0.716. In addition, the activity, negative = inhibition in assay [2] (setting [5]) was 5.98% (inactive); in assay [2] (setting [6]), -25.3% (inactive). Moreover, the Potency result in the assay on 3D7, in the assay on 7G8, in the assay with AA1029 and in the assay on AS120 was “inactive” each time.
